The campaign covered roughly 320,000 compounds. About 55 (0.02%) were called active. About 3% were inconclusive and are not listed. Cut-off read from the data, not from the text of the source: active = potentiation above about 80%; inconclusive = between about 30% and that limit; inactive = weaker than that. The list comes from a sample in which actives are over-represented; it also holds similar structures and randomly drawn compounds.

The target of this assay is Transient receptor potential cation channel subfamily V member 1 (Homo sapiens) (UniProt Q8NER1). The experiment in a line: HTS Assay for Compounds that Act as Potentiators of the Vanilloid Receptor 1. Note: 0% is about no effect. The settings on record: TRPV1-expressing cells, Fluo-8 calcium influx, capsaicin EC20 potentiation; at 8.33 µM; stronger effect = higher value. From the text: The transient receptor potential ion channel, family V, number 1, (TRPV1) is one of the most important molecular transducers of painful stimuli and a potential target for analgesic drug development. Although recent clinical trials with orthosteric antagonists have not produced a successful drug because of a hyperthermia side effect and their tendency to block thermal noxious pain, this ion channel is undeniably well placed in the pain pathway, and the idea of blocking pain signals before they enter the CNS is an excellent concept and of proven efficacy when TRPV1 agonists are used. We propose a new approach involving allosteric modulation to impose an activity-dependent constraint within the context of inflammation and tissue damage that would alter the responsiveness of the channel in a way that an orthosteric vanilloid antagonist cannot achieve. We believe that the allosteric modulator approach has not been explored for this target. The main goal of this proposal is to identify additional, new, potent allosteric modulators of TRPV1 that can be used to investigate TRPV1 function. Our recent report provides evidence of proof of concept, but the compounds are just at the edge of utility in terms of potency. […] The question of whether they can be used as analgesic agents is complex, but if suitable compounds are identified then testing for analgesic properties will be conducted. NIH Chemical Genomics Center [NCGC] NIH Molecular Libraries Probe Centers Network [MLPCN] MLPCN Grant: MH089480-1A1 Assay Submitter (PI): Michael Iadarola, National Institute of Dental and Cranofacial Research
Sequence of Transient receptor potential cation channel subfamily V member 1 (Homo sapiens) (Q8NER1 whole entry, looked up): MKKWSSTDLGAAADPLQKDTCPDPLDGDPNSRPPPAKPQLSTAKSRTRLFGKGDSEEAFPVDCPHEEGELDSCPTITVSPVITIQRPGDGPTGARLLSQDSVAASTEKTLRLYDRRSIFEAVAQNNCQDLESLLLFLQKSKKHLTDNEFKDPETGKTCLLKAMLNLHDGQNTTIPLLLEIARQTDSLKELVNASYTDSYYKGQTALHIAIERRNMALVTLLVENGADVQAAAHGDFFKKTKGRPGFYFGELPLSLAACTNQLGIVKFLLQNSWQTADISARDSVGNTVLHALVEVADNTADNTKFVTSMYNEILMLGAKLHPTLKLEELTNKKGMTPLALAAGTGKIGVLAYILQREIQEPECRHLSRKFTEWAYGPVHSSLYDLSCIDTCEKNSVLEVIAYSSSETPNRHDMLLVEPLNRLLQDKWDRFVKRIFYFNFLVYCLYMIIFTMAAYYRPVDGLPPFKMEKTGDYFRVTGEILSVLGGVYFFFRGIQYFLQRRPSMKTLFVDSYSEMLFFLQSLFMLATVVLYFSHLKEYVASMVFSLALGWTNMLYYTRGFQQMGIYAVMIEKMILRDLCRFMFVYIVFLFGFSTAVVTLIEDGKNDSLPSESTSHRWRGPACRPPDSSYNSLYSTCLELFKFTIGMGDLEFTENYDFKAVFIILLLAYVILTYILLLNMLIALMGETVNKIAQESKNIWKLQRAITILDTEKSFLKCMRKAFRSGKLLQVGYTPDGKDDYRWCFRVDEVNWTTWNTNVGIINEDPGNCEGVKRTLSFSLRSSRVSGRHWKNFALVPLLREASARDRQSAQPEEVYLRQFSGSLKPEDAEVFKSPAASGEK
Upon TRPV1 activation in TRPV1 cells, the channel opens and extracellular cations flow through the channel into the cytosol. A calcium binding dye (Fluo-8) becomes fluorescent when bound to calcium. This dye is pre-loaded into cells and is used as a marker for calcium influx. The amount of accumulated calcium is precisely quantified using the FDSS kinetic reader and the calcium dye. For the HTS assay, freshly prepared cells are plated at a density of 2000/well in 3 ul medium in 1536-well plates and cultured overnight at 35.5C. Cells will be loaded with 1 ul of the homogeneous calcium dye (ABD Bioquest) at room temperature for 40 to 90 minutes. Plates will be loaded into the FDSS kinetic reader and a 1 sec / cycle for 10 second baseline signal will be measured. Compound library will then be added with a pintool at 23 nl and measured kinetically for 3 minutes. This portion of the read is considered the agonist portion of the screen. Following the 3 minutes of incubation, an on board pipettor will deliver 1 ul of capsaicin for a final concentration equal to the EC20. Signal will be measured kinetically for an additional 2 minutes. This portion of the read is considered the allosteric enhancer portion of the screen. The FDSS reader has a standard filter set capable of measuring calcium bound Fluo-8 (ex=480 and em=520 nm).
Take `COc1ccc(S(=O)(=O)N2CCOCC2)cc1NC(=O)CC1CC2CCC1C2` (stereo unspecified): the potentiation is 2% (inactive).
In the case of `Cc1cccc(OCCC(=O)OCc2csc(CC(=O)Nc3ccccc3C)n2)c1`, the potentiation is -3.33% (inactive).
Consider `CCc1cc(C(=O)Nc2nnc(C3CC3)s2)sc1C`, for which the potentiation is -13.7% (inactive).
To `CC1CN(/C=C/C(=O)C(F)(F)F)CC(C)O1` (stereo unspecified) belongs 11.7% (inactive); to `COc1cccc(NC(=O)COC(=O)/C=C/c2ccco2)c1`, 11% (inactive).
As to `Cc1cc(C)cc(-c2nnc(SCC(=O)NC3CC3)o2)c1`, the potentiation is -9.15% (inactive).
Consider `CC(C(=O)Nc1ccc(S(=O)(=O)N2CCCC2)cc1)N(C)Cc1ccc(F)cc1` (stereo unspecified), for which the potentiation is -18.2% (inactive).
With `COc1ccccc1S(=O)(=O)NCc1ccc(C(=O)N(C)Cc2ccc(F)cc2)cc1`, the potentiation is -20.6% (inactive).
Turning to `Cc1ccc(/C=C/C(=O)OCC(=O)Nc2cccnc2Cl)cc1`, the potentiation was -11.8% (inactive).
To `CN(Cc1cccs1)C(=O)CN1C(=O)c2ccccc2S1(=O)=O` belongs -1.15% (inactive).
On to `Cc1nc2ccc(NC(=O)C3CCCCC3)cc2s1`, for which the potentiation is -2.49% (inactive).
Consider `Cc1ccc(S(=O)(=O)Nc2nc(CN3CCOCC3)nc3sc(C)c(C)c23)cc1`, for which the potentiation is 21.7% (inactive).
Consider `O=S(=O)(Nc1cccc2cccnc12)c1cccc2cccnc12`, for which the potentiation was 16.1% (inactive).
For `CC1CCc2sc(C(=O)NCC(c3ccco3)N3CCCCC3)cc2C1` (stereo unspecified), the potentiation was -4.62% (inactive).
For `CCCCn1c(SCC(=O)N2CCCC2=O)nc2cc(S(N)(=O)=O)ccc21`, the potentiation was -9.34% (inactive).
For the molecule `CCN(CC)CCN1C(=O)C(=O)/C(=C(/O)c2cnn(-c3ccccc3)c2C)C1c1cccs1` (stereo unspecified), the potentiation is -0.404% (inactive).
As for `NC(=O)C1CCN(C(=O)c2ccc(F)c(S(=O)(=O)N3CCOCC3)c2)CC1`, the potentiation was -7.69% (inactive).
To `Oc1ccc(Cl)cc1C1C=C(c2ccc3c(c2)OCO3)NC(c2c(F)cccc2Cl)N1` (stereo unspecified) belongs 25.7% (inactive); to `O=C(CSc1nnc(Nc2ccccc2F)s1)NC1CCCC1`, -7.27% (inactive); to `Cc1cccc(NS(=O)(=O)c2cccc(C(=O)NNC(=O)c3ccccc3O)c2)c1`, -12.6% (inactive).
For `CC1(C)O[C@@H]2[C@H](O1)[C@@H](COS(=O)(=O)O)O[C@H]2n1cnc2c(=O)[nH]cnc21`, the potentiation is 8.79% (inactive).
With `Cc1ccc(NC(=S)N(Cc2ccco2)C(C)c2cccs2)cc1` (stereo unspecified), the potentiation was 141% (active).
For `COC(=O)c1sc2[nH]c(=S)n(N)c(=O)c2c1C`, the potentiation is -11.7% (inactive).
In the case of `CN(CC(=O)NC1CCN(Cc2ccccc2)CC1)S(=O)(=O)c1ccc(Cl)s1`, the potentiation was 6.87% (inactive).
Regarding `O=C(O[C@@H]1[C@H](Cc2ccccc2)NS(=O)(=O)[C@H]2C[C@@H]3C=C[C@]12O3)c1ccccc1Br`, the potentiation is 3.92% (inactive).
Turning to `Cc1cc(C(=O)Nc2nnc(C3CC3)s2)c(C)s1`, the potentiation was 9.37% (inactive).
Consider `CC(C)Nc1ncnc2c1nnn2Cc1ccccc1`, for which the potentiation was -2.19% (inactive).
Turning to `COc1ccccc1C(=O)Nc1ccc(OCC(=O)N2CCCCC2)cc1`, the potentiation is -9.6% (inactive).
For the molecule `CN(C)C(CNC(=O)c1ccc(OCc2cn3ccccc3n2)cc1)c1ccco1` (stereo unspecified), the potentiation is -3.83% (inactive).
As to `COc1ccccc1C(=O)NCC(=O)OCC(=O)Nc1nnc(-c2ccccc2)o1`, the potentiation is 8.76% (inactive).
The result for `CC(C)(C)C(=O)CSc1ccc(S(=O)(=O)N2CCCC2)cn1` reads 5.19% (inactive).
Consider `Cc1ccc(NC(=O)C(c2ccccc2)N2CCN(C(=O)c3ccco3)CC2)cc1` (stereo unspecified), for which the potentiation was 4.79% (inactive).
In the case of `O=C(c1ccc(=O)[nH]c1)N(Cc1ccco1)C1(C(=O)NC2CCCCC2)CCCCC1`, the potentiation is 6.34% (inactive).
For the molecule `Cc1ccc(C(=O)NCC(c2cccs2)N(C)C)cc1S(=O)(=O)N1CCOCC1` (stereo unspecified), the potentiation was 2.03% (inactive).
For the molecule `CC(C)c1ccc(/C=C/C(=O)NCCCN2CCOCC2)cc1`, the potentiation was -19.8% (inactive).
As for `COc1ccc(NC(=O)CC2SC(N3CCCCC3)=NC2=O)cc1OC` (stereo unspecified), the potentiation was 1.27% (inactive).
Consider `Cc1ccc(NC(=S)N(CCN2CCCCC2)Cc2ccco2)cc1C`, for which the potentiation was 2.55% (inactive).
Take `Cc1ccc(NC(=O)Cc2nc(COC(=O)C(C)NS(=O)(=O)c3ccc(C)cc3)cs2)cc1` (stereo unspecified): the potentiation was 1.83% (inactive).
Take `Cc1noc(C)c1C(=O)NCC1COc2ccccc2O1` (stereo unspecified): the potentiation is -2.08% (inactive).
For `CCN(CC(=O)NCc1cccs1)C(=O)/C=C/c1ccc(C)cc1`, the potentiation was -0.0424% (inactive).
Turning to `CC(=O)N1CCN(S(=O)(=O)c2cccc(C(=O)NC3CCC(C)CC3)c2)CC1` (stereo unspecified), the potentiation was 0.313% (inactive).
Regarding `O=C(NNC(=O)c1cc(S(=O)(=O)N2CCCCC2)ccc1Cl)c1ccccc1O`, the potentiation was -1.67% (inactive).
The result for `O=S(=O)(c1ccc(SCc2ccccc2)nc1)N1CCCCCC1` reads -6.24% (inactive); that for `COc1ccccc1-n1nnnc1SCC(=O)NC(=O)Cc1ccccc1`, 2.96% (inactive).
The result for `O=C(NCC1CCCO1)c1cc2c(s1)CCCC2` (stereo unspecified) reads -3.61% (inactive); that for `COc1ccc(NC(=O)CN(C)C(=O)c2cc(C3CC3)nn2-c2ccccc2)cc1`, 14.7% (inactive); that for `COc1cccc(C(=O)c2sc3nc(-c4ccccc4)cc(C(F)(F)F)c3c2N)c1`, -4.5% (inactive).
In the case of `O=C(CN1CCCCC1)NC(=O)Nc1ccccc1F`, the potentiation is -35.8% (inactive).
The result for `COc1ccc(-c2cc(C(=O)NCCCN3CCCC3=O)c3ccccc3n2)cc1OC` reads -7.67% (inactive); that for `CC1CC(=O)Nc2ccccc2N1C(=O)COc1ccc2cc(Br)ccc2c1` (stereo unspecified), -0.32% (inactive).
For the molecule `CC1CCCN(C(=O)CN2C(=O)c3ccccc3S2(=O)=O)C1` (stereo unspecified), the potentiation was 7.53% (inactive).
As for `O=S(=O)(Nc1cc(Cl)ccc1N1CCOCC1)c1ccccc1Cl`, the potentiation was 28.9% (inactive).
With `CC1CC1C(=O)OCC(=O)Nc1cccc(F)c1` (stereo unspecified), the potentiation was -20.7% (inactive).
As to `CCOc1ncccc1C(=O)OCC(=O)Nc1cccc(S(=O)(=O)N2CCCCCC2)c1`, the potentiation is -26.2% (inactive).
For the molecule `CC(C)N(C(=O)CN1CCN(S(=O)(=O)c2ccc(Br)s2)CC1)C(C)C`, the potentiation is -18.3% (inactive).
The result for `CC(=O)Nc1ccc(Nc2cc(C)nc(Nc3ccc(NC(C)=O)cc3)n2)cc1` reads 13.9% (inactive); that for `COc1ccccc1N1CCN(CC(=O)Nc2ccnn2C2CCCC2)CC1`, 4.7% (inactive).
`CCOC(=O)c1cc(OC(=O)c2ccccc2Cl)n(-c2ccccc2)n1`: the potentiation is 0.753% (inactive).
As for `O=C(c1cc2ccccc2o1)N1CCN(S(=O)(=O)c2ccc(Cl)s2)CC1`, the potentiation was -15.9% (inactive).
With `O=C(NCc1ccccc1CN1CCCC1)C1CCN(S(=O)(=O)c2ccc(Cl)cc2)CC1`, the potentiation is 1.5% (inactive).
To `COc1ccc(C)cc1NC(=O)CN1c2cccc3cccc(c23)S1(=O)=O` belongs -17.5% (inactive).
Consider `CCOc1ncccc1C(=O)OCC(=O)c1c[nH]c2ccccc12`, for which the potentiation was 3.1% (inactive).
As to `Cc1ccc(OCC(=O)N2CCN(S(=O)(=O)c3ccc(Cl)s3)CC2)cc1C`, the potentiation was -16.7% (inactive).
With `CSCCC(NC(=O)c1ccccc1)C(=O)N1CCN(Cc2ccc(Cl)cc2)CC1` (stereo unspecified), the potentiation was 10.6% (inactive).
`O=C(COc1ccccc1Cl)N1N=C(c2cccs2)CC1c1ccco1` (stereo unspecified): the potentiation was -9.15% (inactive).
In the case of `O=C(Nc1ccccc1N1CCOCC1)c1ccncc1`, the potentiation was 17.2% (inactive).
Take `CC(C)n1ncc2c(C(=O)Nc3ccc(CC#N)cc3)cc(C3CC3)nc21`: the potentiation was -24.2% (inactive).
For the molecule `CCC1(C)NC(=O)N(CC(=O)N2CCN(c3cccc(Cl)c3)CC2)C1=O` (stereo unspecified), the potentiation is -16.1% (inactive).
Consider `CCN(c1ccccc1)S(=O)(=O)c1cccc(C(=O)NCc2ccccc2CN2CCOCC2)c1`, for which the potentiation was -5.32% (inactive).
Consider `Cc1ccc(NC(=O)Cn2c(C)csc2=O)cc1`, for which the potentiation was 15% (inactive).
The result for `COc1ccc(OC)c(/C=C/C(=O)c2ccc3c(c2)OCO3)c1` reads -3.4% (inactive).
Take `O=c1ccc2c(-c3ccccc3S(=O)(=O)O)c3ccc(O)c(O)c3oc-2c1O`: the potentiation is 12.9% (inactive).
With `CN(C)S(=O)(=O)c1cccc(NC(=O)COc2ccc3ccccc3c2)c1`, the potentiation was 2.88% (inactive).
`O=C(CN1C(=O)NC2(CCCCC2)C1=O)N1CCN(C(=O)c2cccs2)CC1`: the potentiation was 25.7% (inactive).
In the case of `COc1ccccc1C(=O)NCCC(=O)NC1=NCCS1`, the potentiation is 16.5% (inactive).
`COc1ccc(S(=O)(=O)N2CCOCC2)cc1NC(=O)c1ccc(OCC(C)C)c(OC)c1`: the potentiation is -5.7% (inactive).
Regarding `CC1CCCN(C(=O)c2cc(-c3ccco3)nc3ccccc23)C1` (stereo unspecified), the potentiation was 27.4% (inactive).
For `CC(C)Oc1ccc(C(=O)NCC(=O)Nc2ccc3c(c2)CCC3)cc1`, the potentiation is -17.6% (inactive).
For `Cc1cccc(NS(=O)(=O)c2ccc(C)c(C(=O)NCC(c3ccccc3)N(C)C)c2)c1` (stereo unspecified), the potentiation was 1.06% (inactive).
The result for `O=C(OCC(=O)N1CCc2ccccc21)C1CCCN1S(=O)(=O)c1ccc(Cl)cc1` (stereo unspecified) reads -3.33% (inactive); that for `Cc1ccsc1C(=O)NCCc1ccco1`, -5.45% (inactive).
Turning to `CN1CCN(C2=NCCO2)CC1`, the potentiation was -4.44% (inactive).
As to `Cc1noc(C)c1COc1ccc(C(=O)NCCOc2ccccc2)cc1`, the potentiation is -13.4% (inactive).
For `CC(C)n1ncc2c(C(=O)NCc3ccccc3CN(C)C)cc(C3CC3)nc21`, the potentiation was 3.73% (inactive).
Take `O=S(=O)(NCCc1ccccn1)c1cc(Cl)cc(Cl)c1O`: the potentiation was 2.4% (inactive).
Turning to `O=C(CN1CCN(S(=O)(=O)c2ccc(Cl)s2)CC1)N1CCCCC1`, the potentiation is -6.4% (inactive).
For `O=C(Nc1ccc2c(c1)OCCO2)C1CCCC1`, the potentiation is -1.56% (inactive).
On to `O=C(CCNC(=O)c1ccc(Cl)cc1)NC1CCCc2ccccc21` (stereo unspecified), for which the potentiation is 27% (inactive).
Consider `Oc1ccc(Cl)cc1C1C=C(c2ccc3c(c2)OCO3)NC(c2ccc(F)c(Br)c2)N1` (stereo unspecified), for which the potentiation was 3.03% (inactive).
`CCCn1c(N)c(N(CCOC)C(=O)C2CCCC2)c(=O)[nH]c1=O`: the potentiation is 1.87% (inactive).
On to `COc1ccc2c(C)cc(SCC(=O)NCC3CCCO3)nc2c1` (stereo unspecified), for which the potentiation was -8.57% (inactive).

Values taken from PubChem BioAssay AID540277 (National Center for Advancing Translational Sciences (NCATS), 2011).
